Screening results from PubChem BioAssay.
Autofluor 339: intrinsic fluorescence of library compounds, ex339/em460 – biochemical, MLSMR library, data from DPM-DC assay, artefact control, profiling panel; hit rate 5.5% among 65,000; fluorescence fold increase at 10 µM; compound autofluorescence, ex339/em460 nm, NADH buffer; active compounds read high; 1 = no-compound wells, NADH background; AID 709;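 active = at 10 µM, mean starting fluorescence two-fold or more over control wells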;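 also: signal is the first read of a kinetic run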
A340 absorber: compounds absorbing at 340 nm | compound absorbance at 340 nm, fold over control | fold change at 10 µM | 65,000 tested, under 10 active | AID 708;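 active = at 10 µM dose, initial 340 nm absorbance at least 2 fold that of control wells; inactive = change under 2 fold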;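 also: initial absorbance extrapolated from kinetic A340 decline of NADH oxidation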
Spn DPM-DC inh: S. pneumoniae DPM-DC inhibition | purified DPM-DC, PK/LDH coupled NADH fluorescence | calls only at 10 µM | hit rate 0.49% among 65,000;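 active = the 320 compounds with the highest percent inhibition in the single-dose primary screen, excluding strongly autofluorescent ones, cut at about 32% in these data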;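 also: kinetic rate of NADH fluorescence loss reporting ADP formed by the decarboxylase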
PMK inhibit: S. pneumoniae PMK inhibition; purified PMK, PK/LDH-coupled NADH absorbance 340 nm; inhibition, % at 10 µM; hit rate 0.49% among 65,000;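 active = top-ranked compounds by inhibition in the single 10 µM screen, taking a fixed number of the strongest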
MK inhibit: S. pneumoniae mevalonate kinase inhibition. AID 555. hit rate 0.48% among 65,000. purified MK, PK/LDH-coupled NADH absorbance 340 nm. inhibition, % at 10 µM;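 active = ranked among the strongest by inhibition in the single 10 µM screen, a fixed top-ranked set picked for dose follow-up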
NADH coupling: inhibition of NAD/NADH coupling enzymes, library profiling | IC50, µM (titrated, usually from 10 µM) | hit rate 0.02% among 65,000 | coupled PK/LDH NADH assays, four targets | AID 774;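 active = single-dose screening hits from any of four coupled enzyme assays that gave an IC50 when retested across doses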;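 also: the DPM-DC format reads NADH fluorescence rather than 340 nm absorbance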
Of the large screens only hits and unclear results are named; the others gave an inactive call; [ ] = another dose, or the depositor's remark. Compounds with a hit are over-represented: about 6.3% of the library has one in this group of screens.

Cc1csc2ncc(C(=O)Nc3ccon3)c(=O)n12	Autofluor 339 4.79 (not shown: Spn DPM-DC inh)
O=C(CN1CCOCC1)Nc1cccc(Cl)c1Cl	none
CCOC(=O)N1CCN(C(=O)CCSCCc2ccncc2)CC1	none
CCn1c(SCc2ccc(OC)cc2)nnc1-c1ccncc1	none
Cc1c(C#N)sc2nc(-c3ccccc3)nc(N3CCCC3)c12	Autofluor 339 2.45 (not shown: Spn DPM-DC inh)
CCOc1ccccc1N(C(=O)c1snc(C(N)=O)c1N)C(C(=O)NCCC(C)C)c1ccco1 (configuration not stated)	none
O=C(NCc1ccco1)c1cnn2c(C(F)(F)F)cc(-c3ccccc3)nc12	none
Cn1c2ccccc2c2cnn(CC(=O)N3CCN(c4ncccn4)CC3)c(=O)c21	PMK inhibit 25
COC(=O)c1[nH]c2ccc(C)cc2c1NC(=O)CN1CCCC(C)(C)C1	none
c1ccc2c(c1)NC(c1ccncc1)n1c-2nc2ccccc21 (configuration not stated)	none
CCOC(=O)c1cc(-c2ccco2)nc2c1c(C)nn2-c1ccccc1	Autofluor 339 2.5
COc1ccccc1C(=O)NCCc1nc2ccccc2n1C	MK inhibit active
CCN(CC)c1cc(C)c2cc(NC(=O)CNC(C)=O)ccc2n1	Autofluor 339 2.2 (not shown: Spn DPM-DC inh)
Cc1ccc(-c2cc(C(=O)NC3=NCCS3)c3cc(Br)ccc3n2)o1	none
Cc1ccc(S(=O)(=O)Cn2cnnn2)cc1	none
COc1ccc2nc(C)cc(N3CCOCC3)c2c1	none
CCCn1c(=NC(=O)c2ccncc2)c(C(=O)OCC)cc2c(=O)n3cccc(C)c3nc21	none
CCN(CC)c1ccc(NC(=O)CSc2nnc(N)s2)cc1C	none
O=C(O)c1ccccc1C(=O)NCc1ccccc1	none
Cc1nc2cc(NC(=O)NCc3ccco3)ccc2n1C	Spn DPM-DC inh active
Nc1c(C(=O)OCC2CCCO2)c2nc3ccccc3nc2n1C1CCCC1 (configuration not stated)	Autofluor 339 3.8 (not shown: Spn DPM-DC inh)
Cc1ccc2cc(C#N)c(NCc3ccco3)nc2c1	Autofluor 339 3.8 (not shown: Spn DPM-DC inh)
COC(=O)c1ccc(C(=O)OC)c(NC(=O)CCC(=O)O)c1	Autofluor 339 2.1 (not shown: Spn DPM-DC inh)
COc1ccc(-c2nn3c(-c4ccco4)nnc3s2)cc1OC	Spn DPM-DC inh active
COc1cc(-c2nnc3sc(-c4ccccn4)nn23)cc(OC)c1OC	none
CCN(CC)C(=O)c1cc(-c2ccc(Br)cc2)on1	none
CCCn1c2ccccc2c2nc3ccccc3nc21	Autofluor 339 2.4
COCCNC(=O)CSc1nc2ccc(N3CCOCC3)cc2c(=O)n1CCc1ccccc1	Autofluor 339 4.1 (not shown: Spn DPM-DC inh)
Cn1c(=O)c2c(nc(CN3CCN(c4ccc(F)cc4)CC3)n2Cc2ccccc2F)n(C)c1=O	none
COc1ccccc1C(c1nnnn1C(C)(C)C)N1CCN(C(=O)c2ccco2)CC1 (configuration not stated)	none
CC1CCc2nc(N)c(C#N)c(-c3ccncc3)c2C1 (configuration not stated)	Autofluor 339 3.75 (not shown: Spn DPM-DC inh)
CCOC(=O)c1ccc(NC(=O)CSc2nc(C)cc(=O)[nH]2)cc1	PMK inhibit 26
COc1ccc(-c2nnc(-c3ccc(N(C)C)cc3)o2)cc1	Autofluor 339 2.1 (not shown: Spn DPM-DC inh)
Cn1c(C(=O)N2CCCc3ccccc32)cc2c(=O)n3ccccc3nc21	Autofluor 339 2.6
CC(=O)c1c(C)nn(C(=O)N2CCOCC2)c1C	none
O=C(COc1ccc(S(=O)(=O)NC2CCCCC2)cc1)NCc1ccccn1	none
COc1ccc2[nH]c(=O)c(CN(C)C(=O)C3CCCCC3)cc2c1	Autofluor 339 3.5 (not shown: Spn DPM-DC inh)
CNC(=O)c1ccc(-c2sc3nc(N4CCOCC4)c4c(c3c2N)CCCC4)o1	Autofluor 339 2.2 (not shown: Spn DPM-DC inh)
O=C(NCc1ccco1)c1cc2nc(-c3cccs3)cc(C(F)(F)F)n2n1	Autofluor 339 2.1 (not shown: Spn DPM-DC inh)
CC(=O)Nc1cc2c(cc1C(C)=O)OCCO2	Autofluor 339 3.59 (not shown: Spn DPM-DC inh)
CCOC(=O)c1[nH]c(C)c(C(=O)NCc2cccnc2)c1C	none
O=C1CS/C(=N\c2ccccn2)N1C1CCCCC1	none
COc1ccc(-c2csc(NCc3ccco3)n2)cc1C	none
Cc1ccc(NC(=O)c2oc3ccccc3c2NC(=O)c2ccc3c(c2)OCO3)cc1	Autofluor 339 2
Cc1ccc(-c2noc(CN(C(=O)C34CC5CC(CC(C5)C3)C4)C(C)C)n2)cc1	none
CCn1ncc(Br)c1C(=O)Nc1sc2c(c1C(=O)OC)CCC2	Autofluor 339 2.5
CCc1ccc(-c2cn3nc(C)c(C)nc3n2)cc1	Autofluor 339 2.3 (not shown: Spn DPM-DC inh)
O=C1N2CCSC2=NC1(Nc1nccs1)C(F)(F)F (configuration not stated)	none
O=C1NCCN1Cc1ccccc1F	none
CC1(c2ccncc2)Nc2ccccc2-c2nc3ccccc3n21 (configuration not stated)	none
CCOC(=O)c1cc2c(=O)n3cc(C)ccc3nc2n(Cc2cccnc2)c1=N	Autofluor 339 2.13 (not shown: Spn DPM-DC inh)
NC(=O)C1CC(=O)N(Cc2ccc3c(c2)OCO3)C(=Nc2ccccc2)S1 (configuration not stated)	none
CC1CCCCN1CC(=O)Nc1sc2c(c1C#N)CCC2 (configuration not stated)	none
CC(OC(=O)c1ccc2ccccc2n1)C(=O)Nc1ccc(N2CCOCC2)cc1 (configuration not stated)	none
O=C(Nc1ccccc1)N(C1=NCCC1)c1ccc(OC(F)F)cc1	none
CCOC(=O)c1cccc(NC(=O)CN(c2ccc(C)cc2)S(=O)(=O)c2c(C)n[nH]c2C)c1	none
COc1ccc(C(=O)Nc2nccs2)cc1OC	none
CCCOC(=O)C1=C(C)NC2=C(C(=O)CCC2)C1c1cccc(OC)c1OC (configuration not stated)	Autofluor 339 2.25 (not shown: Spn DPM-DC inh)
COc1cc(CN2CC(C)OC(C)C2)cc(OC)c1 (configuration not stated)	MK inhibit 45.0
COc1ccc(C(=O)N2CCN(Cc3ccccc3C)CC2)cc1OC	none
O=C(CSc1nnc(-c2ccc(O)cc2)n1Cc1ccco1)N1CCc2ccccc2C1	none
Cc1nc2ccc(NC(=O)NCc3ccco3)cc2s1	none
c1csc(Cn2c(-c3cccs3)nc3ccccc32)c1	Autofluor 339 2.8
O=c1[nH]c2ccccc2cc1-c1noc(-c2cccnc2)n1	Autofluor 339 4.2 (not shown: Spn DPM-DC inh)
CC(CCc1ccccc1)NC(=O)c1ccncc1 (configuration not stated)	none
CCOC(=O)c1nc2sc(C)c(C)c2c(=O)[nH]1	Autofluor 339 3.68 (not shown: Spn DPM-DC inh)
O=C(Nc1ccc2c(c1)OCO2)C1(S(=O)(=O)c2ccc(Cl)cc2)CC1	none
CC(C)Sc1nc(NCc2ccco2)c2c3c(sc2n1)COC(C)(C)C3	Autofluor 339 2 (not shown: Spn DPM-DC inh)
CON(C)c1nc(OCCNC(=O)COc2ccc(Cl)cc2C)nc(N(C)C)n1	none
